The record followed here is PubChem BioAssay (NCATS).

Structures are written as SMILES. Several values for one entry are separate records, joined by “and”; a condition that tells them apart may be missing. Equal entries are not always repeated. Records with an inconclusive call do not appear. Activity calls are given as the source filed them. Unless noted, calls follow the shape of the dose curve; as a rule, active = well fitted curve in the direction sought with a large enough effect; inconclusive = small, poorly fitted or top-dose-only effect, or another doubt; inactive = no such curve, though single readings can be large; an effect the other way counts as inactive or inconclusive. Some results are limits rather than exact numbers.

Assay [1] is described as follows: Cell Viability - N2a (AID 540).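 Also: plate controls were DMSO alone for no effect and tamoxifen control for full effect; nearly all actives have a fitted effect of over 45% in size.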 The settings on record: N2a mouse neuroblastoma cell viability; activity change, negative = cytotoxicity: at 92.2 µM (top of the series). The essentials:
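Mouse neuroblastoma N2a cells, 1500/well, exposed to compounds 40 h at 37 °C in complete medium. Viability measured as cellular ATP by CellTiter-Glo luminescence; AC50 from Hill fits of concentration-response.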

Assay [2] is described as follows: Cell Viability - NIH 3T3 (AID 541). Also: nearly all actives have a fitted effect of over 25% in size. Also: potency is read from the fitted curve at half-maximal effect.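 As to activity change, negative = cytotoxicity: plate controls were DMSO alone for no effect and tamoxifen positive control for full effect.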 The following applies: NIH 3T3 cell viability, qHTS; activity change, negative = cytotoxicity: at 92.2 µM (top of the series). The essentials: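 Mouse NIH 3T3 fibroblasts, 1000 cells/well, rested 5 hr at 37 °C, then exposed to compound for 40 hr at 37 °C in complete medium. Viability read as intracellular ATP by CellTiter-Glo luminescence; AC50 from Hill-equation fits of concentration-response data.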
On the technique in general: qHTS replaces the single test concentration by a dilution series.

Assay [3] is described as follows: Cell Viability - LYMP2-025 (AID 976).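 Also: plate controls were DMSO only for no effect and tetraoctylammonium bromide control for full effect.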 The essentials: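 Human lymphoblastoid LYMP2-025 cells, 2500/well, exposed 24 h at 37 C in complete medium in 1536-well qHTS. Viability as cellular ATP by CellTiter-Glo luminescence; AC50 from Hill fits of concentration-response data.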
Assay [4] in a line: Cell Viability - LYMP2-010 (AID 981). Also: % is scaled to controls: 0 for no effect and ±100 for the full control effect; nearly all actives have a fitted effect of over 55% in size. The essentials:
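Human lymphoblastoid LYMP2-010 cells (2500/well) treated 24 h at 37 C in complete medium; viability read as intracellular ATP by CellTiter-Glo luminescence. AC50 from Hill fits of concentration-response data; tetraoctylammonium bromide positive control.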

Assay [5] is described as follows: Cell Viability - LYMP2-018 (AID 985).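 Also: compound exposure lasted 24 hr at 37 °C; plate controls were DMSO only for no effect and tetraoctylammonium bromide at 92 µM for full effect; nearly all actives have a fitted effect of over 50% in size.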 Summed up:
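Human lymphoblastoid LYMP2-018 cells, 2500/well, settled 5 hr at 37 C then exposed to compound 24 hr at 37 C; intracellular ATP measured by CellTiter-Glo luminescence. AC50 from Hill-equation concentration-response fits.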

Assay [6] is described as follows: Cell Viability - LYMP2-022 (AID 987).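 Also: 0% = DMSO alone and full effect = tetraoctylammonium bromide at 92 µM; nearly all actives have a fitted effect of over 55% in size.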 Summed up:
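LYMP2-022 lymphoblastoid cells (2500/well, complete medium) were treated with compounds for 24 hours at 37 C; intracellular ATP was then read by CellTiter-Glo luminescence after 30 min at room temperature. AC50 values were derived from Hill-equation fits.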

The target in assay [7] is Estrogen receptor (Homo sapiens) (UniProt P03372). As to the kind of experiment: qHTS assay for small molecule antagonists of estrogen receptor alpha signaling (AID 588513; active = well fitted curve in the direction sought with a large enough effect in the signal ratio, with a control signal flat, not every such curve was filed as active; the % refers to the signal ratio; also: % is scaled to controls: 0 for no effect and ±100 for the full control effect). Summed up: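 ER-alpha-UAS-bla GripTite HEK 293 cells in medium with 2% charcoal/dextran-treated FBS were preincubated 4 h at 37 C, dosed with compound (1:2 titration), stimulated with 0.5nM 17-beta-estradiol for 18 h, then read by CCF4 beta-lactamase fluorescence.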

Assay [8] has the same target. As to the kind of experiment: qHTS assay for small molecule agonists of estrogen receptor alpha signaling (AID 588514; calls by dose curve;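 also: 0% = vehicle only and 100% = reference agonist; nearly all actives have a fitted effect of over 70% in size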). The essentials:
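ER-alpha-UAS-bla GripTite HEK293 cells, 5000/well in 2% charcoal/dextran-stripped FBS medium, treated with compound titrations 18 h at 37 C. CCF4 beta-lactamase read by fluorescence after 2 h RT; normalised to 20 nM 17-beta-estradiol (100%) and DMSO (0%), Hill fit for EC50 and efficacy.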

The target of assay [9] is Bile acid receptor (Homo sapiens) (UniProt Q96RI1). As to the kind of experiment: qHTS assay for small molecule agonists of farnesoid X receptor signaling (AID 588527; calls by dose curve;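 also: 0% = vehicle basal and 100% = reference agonist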). The following applies: HEK293T FXR-UAS-bla, beta-lactamase ratio, 16 h; stronger effect = higher value. The essentials: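 Quantitative HTS used FXR-UAS-bla HEK293T cells with 16 h compound incubation at 37 C. EC50 values came from concentration-response curves normalized to chenodeoxycholic acid.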

In assay [10] the target is Retinoic acid receptor RXR-alpha (Homo sapiens) (UniProt P19793). As to the kind of experiment: qHTS assay for small molecule antagonists of retinoid X receptor alpha signaling (AID 588546; active = well fitted inhibition curve with a large enough effect in the signal ratio, with a control signal flat, not every such curve was filed as active; the % refers to the signal ratio;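 also: cells stimulated with 9-cis-retinoic acid as agonist; % is scaled to controls: 0 for no effect and ±100 for the full control effect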). The settings on record: HEK293T RXRa-UAS-bla, beta-lactamase ratio, antagonist mode. The essentials:
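Beta-lactamase reporter inhibition, read as CCF4 fluorescence ratio (ex 405, em 460/530 nm) after 2 h at RT. HEK293T UAS-bla cells, 2500/well, were stimulated with 9-cis-RA at 500 or 100 nM final alongside test compound for 18 h at 37 C.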

For assay [11], the target named is Thyroid hormone receptor beta (Homo sapiens) (UniProt P10828). As to the kind of experiment: qHTS assay for small molecule antagonists of thyroid hormone receptor beta signaling (AID 588547; active = well fitted inhibition curve with a large enough effect in the signal ratio, with a control signal flat, not every such curve was filed as active; the % refers to the signal ratio;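 also: cells stimulated with 0.4 nM T3 agonist during compound exposure; % is scaled to controls: 0 for no effect and ±100 for the full control effect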). The settings on record: TR-UAS-bla HEK293, beta-lactamase ratio, antagonist mode, 18 h. The essentials:
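Inhibition of T3-driven (0.4nM final) beta-lactamase reporter activity was measured over 0.59 nM to 92 uM compound after 18 h at 37 C. The cells were GripTite HEK293 TR-UAS-bla in charcoal/dextran-stripped serum, with CCF4 ratio read-out and IC50 from Hill fits.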

Assay [12] in a line: qHTS assay for small molecule agonists of the antioxidant response element (ARE) signaling pathway (AID 651741; active = well fitted activation curve with a large enough effect in the signal ratio; the % refers to the signal ratio; also: potency is read from the fitted curve at half-maximal effect; as to activation: % of control where 0% means no effect). Summed up: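 Quantitative HTS in HepG2 cells stably expressing an ARE-beta-lactamase reporter; 16 h compound exposure at 37 C, followed by 2 h room-temperature incubation with LiveBLAzer B/G FRET substrate and fluorescence measurement.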
The nature of assay [13]: qHTS assay for small molecule disruptors of the mitochondrial membrane potential - 1 hr assay (AID 651754; calls by dose curve; also: % is scaled to controls: 0 for no effect and ±100 for the full control effect; nearly all actives have a fitted effect of over 35% in size). Summed up:
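HepG2 cells, attached overnight, were exposed to compound for 1 hr at 37C, then stained 30 min with a potentiometric dye. Ratio of red aggregate (590nm) to green monomer (535nm) fluorescence reports membrane potential; collapse shifts signal toward green.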

A short description of assay [14]: qHTS assay for small molecule agonists of the antioxidant response element (ARE) signaling pathway measured by Nrf2-dependant transcriptional activity (AID 720636; active = well fitted curve in the direction sought with a large enough effect in the repeat runs; an effect the other way counts as inactive or inconclusive;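 also: HepG2 cells with an ARE-driven luciferase reporter; % of control where 0% means no effect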). The essentials: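 Cells: ARE-luc HepG2 with Nrf2-responsive luciferase. Medium contained 1% dialyzed FBS. Compound exposure lasted 16 hr at 37 C and 5% CO2, followed by ONE-Glo luciferase detection.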

Assay [15] in a line: Cell Viability - MRC5 (AID 434; calls by dose curve;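 also: potency is read from the fitted curve at half-maximal effect; potency reflects cytotoxicity seen as loss of intracellular ATP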). The settings on record: MRC5 lung fibroblast viability, qHTS. Summed up:
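qHTS cytotoxicity in human lung fibroblast MRC5 cells; 40 hr treatment, 37 °C; cellular ATP by luciferase luminescence; DMSO = 0%, 100 uM tamoxifen = 100% inhibition; Hill-fit AC50.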

Assay [16] in a line: qHTS assay for small molecule antagonists of peroxisome proliferator-activated receptor delta signaling (AID 588535; active = well fitted inhibition curve with a large enough effect in the signal ratio, with a control signal flat, not every such curve was filed as active; the % refers to the signal ratio;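 as to max response: cells co-treated with a PPAR-delta agonist as stimulator during compound exposure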). The following applies: HEK293T PPARd-UAS-bla, beta-lactamase FRET ratio, 18 h; 460 nm channel. The essentials:
(§1)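 HEK293T PPAR-delta-UAS-bla cells, 4000/well, 2% charcoal/dextran FBS; 5 h 37 C; cpd titration; 18 h 37 C; CCF4 2 h RT; FI 460/530 nm; Hill fit → IC50, efficacy.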

For assay [17], the target named is Peroxisome proliferator-activated receptor delta (Homo sapiens) (UniProt Q03181). The description is as above. The essentials: as §1
Assay [18] deals with Peroxisome proliferator-activated receptor gamma (Homo sapiens) (UniProt P37231). As to the kind of experiment: qHTS assay for small molecule antagonists of peroxisome proliferator-activated receptor gamma signaling (AID 588537; active = well fitted inhibition curve with a large enough effect in the signal ratio, with a control signal flat, not every such curve was filed as active; the % refers to the signal ratio;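 also: reporter cells co-stimulated with 50 nM rosiglitazone agonist during compound treatment; % of control where 0% means no effect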). The essentials: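 Antagonist mode, beta-lactamase reporter in HEK293; charcoal/dextran FBS 1%; 3000 cells/well, 37 C 6-6.5 h; cpd titration + rosiglitazone 50 nM final, 16 h 37 C; CCF4, 2 h RT; 460/530 nm; Hill fit → IC50, efficacy.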

Assay [19] concerns the target Nuclear receptor ROR-gamma (Homo sapiens) (UniProt P51449). As to the kind of experiment: qHTS assay for small molecule antagonists of the retinoid-related orphan receptor gamma (ROR-gamma) signaling pathway (AID 651802). Also: nearly all actives have a fitted effect of over 60% in size. Also: potency is read from the fitted curve at half-maximal effect. The essentials: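 CHO cells with TET-inducible ROR-gamma and RORE-luciferase reporter, dosed then doxycycline-induced. After 16 h at 37C, One-Glo luminescence read; decreased signal indicates antagonism.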

For assay [20], the target named is Peroxisome proliferator-activated receptor delta (Homo sapiens) (UniProt Q03181). As to the kind of experiment: qHTS assay for small molecule agonists of peroxisome proliferator-activated receptor delta signaling (AID 588534; calls by dose curve;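 also: 0% = DMSO basal wells and 100% = positive control agonist at 10 µM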). The essentials: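 Cells carrying a PPAR-delta beta-lactamase reporter were treated with compounds for 18 h at 37 °C in agonist mode. CCF4 fluorescence was read after 2 h; EC50 and efficacy from Hill fits.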

Sequence of Estrogen receptor (Homo sapiens) (P03372 whole entry, looked up): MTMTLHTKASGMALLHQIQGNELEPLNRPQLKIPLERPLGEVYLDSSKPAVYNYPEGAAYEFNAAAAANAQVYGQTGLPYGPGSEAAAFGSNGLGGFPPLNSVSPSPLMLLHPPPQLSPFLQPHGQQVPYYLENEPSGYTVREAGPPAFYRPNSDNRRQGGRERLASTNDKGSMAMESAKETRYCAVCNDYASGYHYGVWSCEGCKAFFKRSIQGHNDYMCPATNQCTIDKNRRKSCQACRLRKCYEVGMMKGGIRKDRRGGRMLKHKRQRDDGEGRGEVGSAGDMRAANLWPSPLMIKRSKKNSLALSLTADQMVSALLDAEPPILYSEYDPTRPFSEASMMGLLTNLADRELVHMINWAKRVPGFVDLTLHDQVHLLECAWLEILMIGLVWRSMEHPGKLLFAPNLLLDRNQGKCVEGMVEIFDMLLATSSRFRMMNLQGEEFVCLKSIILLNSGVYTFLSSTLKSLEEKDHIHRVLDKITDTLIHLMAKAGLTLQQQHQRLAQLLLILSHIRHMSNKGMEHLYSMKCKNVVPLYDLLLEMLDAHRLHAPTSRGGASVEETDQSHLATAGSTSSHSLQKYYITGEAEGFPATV
Sequence of Peroxisome proliferator-activated receptor delta (Homo sapiens) (Q03181 whole entry, looked up): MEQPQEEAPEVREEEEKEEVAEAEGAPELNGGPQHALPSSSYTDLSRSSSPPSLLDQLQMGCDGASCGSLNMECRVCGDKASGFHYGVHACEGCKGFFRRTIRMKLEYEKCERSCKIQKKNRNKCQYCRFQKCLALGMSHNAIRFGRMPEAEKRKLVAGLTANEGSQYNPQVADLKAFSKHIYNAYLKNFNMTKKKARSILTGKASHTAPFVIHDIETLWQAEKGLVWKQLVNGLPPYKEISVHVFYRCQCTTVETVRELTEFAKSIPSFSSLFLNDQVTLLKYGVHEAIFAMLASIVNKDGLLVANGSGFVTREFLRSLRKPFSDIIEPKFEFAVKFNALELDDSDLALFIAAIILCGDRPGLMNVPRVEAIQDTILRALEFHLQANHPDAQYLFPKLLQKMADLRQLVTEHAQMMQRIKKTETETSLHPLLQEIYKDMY
Sequence of Retinoic acid receptor RXR-alpha (Homo sapiens) (P19793 whole entry, looked up): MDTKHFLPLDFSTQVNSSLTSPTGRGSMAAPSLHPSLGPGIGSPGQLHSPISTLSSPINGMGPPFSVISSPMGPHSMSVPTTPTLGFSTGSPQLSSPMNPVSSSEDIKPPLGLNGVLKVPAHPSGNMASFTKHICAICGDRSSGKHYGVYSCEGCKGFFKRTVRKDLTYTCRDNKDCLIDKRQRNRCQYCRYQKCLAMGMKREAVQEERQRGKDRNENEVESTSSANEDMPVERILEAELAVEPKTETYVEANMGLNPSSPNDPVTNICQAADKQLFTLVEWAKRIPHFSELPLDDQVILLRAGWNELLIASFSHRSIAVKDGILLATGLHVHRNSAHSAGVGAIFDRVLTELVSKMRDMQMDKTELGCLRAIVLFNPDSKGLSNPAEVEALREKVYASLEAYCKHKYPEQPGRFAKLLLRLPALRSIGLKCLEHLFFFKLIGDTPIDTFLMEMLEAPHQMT
Sequence of Bile acid receptor (Homo sapiens) (Q96RI1 whole entry, looked up): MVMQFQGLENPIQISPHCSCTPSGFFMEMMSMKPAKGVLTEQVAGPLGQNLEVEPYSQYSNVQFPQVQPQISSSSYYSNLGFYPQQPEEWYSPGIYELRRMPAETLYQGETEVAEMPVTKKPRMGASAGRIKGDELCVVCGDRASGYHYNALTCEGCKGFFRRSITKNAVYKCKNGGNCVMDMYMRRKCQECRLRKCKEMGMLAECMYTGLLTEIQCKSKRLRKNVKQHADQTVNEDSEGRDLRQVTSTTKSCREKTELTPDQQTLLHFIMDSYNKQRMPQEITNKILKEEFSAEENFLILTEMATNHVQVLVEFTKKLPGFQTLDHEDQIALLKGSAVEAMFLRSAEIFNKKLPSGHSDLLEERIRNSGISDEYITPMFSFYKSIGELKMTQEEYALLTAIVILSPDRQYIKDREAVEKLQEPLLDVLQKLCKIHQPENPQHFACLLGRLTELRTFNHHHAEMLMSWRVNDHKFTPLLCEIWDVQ
Sequence of Nuclear receptor ROR-gamma (Homo sapiens) (P51449 whole entry, looked up): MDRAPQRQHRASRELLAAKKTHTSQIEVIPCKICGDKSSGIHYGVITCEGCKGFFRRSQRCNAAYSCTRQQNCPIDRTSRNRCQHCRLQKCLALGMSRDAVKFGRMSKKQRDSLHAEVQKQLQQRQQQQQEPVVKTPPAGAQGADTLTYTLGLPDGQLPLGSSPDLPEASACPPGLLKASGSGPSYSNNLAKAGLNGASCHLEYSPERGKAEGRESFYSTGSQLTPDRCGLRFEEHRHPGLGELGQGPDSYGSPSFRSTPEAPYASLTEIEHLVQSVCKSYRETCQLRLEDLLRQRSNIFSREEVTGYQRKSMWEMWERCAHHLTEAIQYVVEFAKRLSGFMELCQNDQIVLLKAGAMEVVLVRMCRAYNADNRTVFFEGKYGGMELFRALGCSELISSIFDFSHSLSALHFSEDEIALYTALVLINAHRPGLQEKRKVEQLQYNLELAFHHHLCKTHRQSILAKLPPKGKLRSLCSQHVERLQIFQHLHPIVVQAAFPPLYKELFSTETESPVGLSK
Sequence of Thyroid hormone receptor beta (Homo sapiens) (P10828 whole entry, looked up): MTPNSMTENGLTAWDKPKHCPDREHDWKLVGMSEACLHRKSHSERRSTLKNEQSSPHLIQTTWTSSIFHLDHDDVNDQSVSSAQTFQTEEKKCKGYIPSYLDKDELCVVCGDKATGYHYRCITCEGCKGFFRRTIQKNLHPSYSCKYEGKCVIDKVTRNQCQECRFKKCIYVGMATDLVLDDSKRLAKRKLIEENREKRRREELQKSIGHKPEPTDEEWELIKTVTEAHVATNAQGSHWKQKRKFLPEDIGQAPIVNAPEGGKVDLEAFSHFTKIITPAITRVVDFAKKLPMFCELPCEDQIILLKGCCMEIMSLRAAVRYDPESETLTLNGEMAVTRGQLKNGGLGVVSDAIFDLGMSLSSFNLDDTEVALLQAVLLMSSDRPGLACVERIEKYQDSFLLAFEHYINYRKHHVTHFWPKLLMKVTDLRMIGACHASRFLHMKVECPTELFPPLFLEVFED
Sequence of Peroxisome proliferator-activated receptor gamma (Homo sapiens) (P37231 whole entry, looked up): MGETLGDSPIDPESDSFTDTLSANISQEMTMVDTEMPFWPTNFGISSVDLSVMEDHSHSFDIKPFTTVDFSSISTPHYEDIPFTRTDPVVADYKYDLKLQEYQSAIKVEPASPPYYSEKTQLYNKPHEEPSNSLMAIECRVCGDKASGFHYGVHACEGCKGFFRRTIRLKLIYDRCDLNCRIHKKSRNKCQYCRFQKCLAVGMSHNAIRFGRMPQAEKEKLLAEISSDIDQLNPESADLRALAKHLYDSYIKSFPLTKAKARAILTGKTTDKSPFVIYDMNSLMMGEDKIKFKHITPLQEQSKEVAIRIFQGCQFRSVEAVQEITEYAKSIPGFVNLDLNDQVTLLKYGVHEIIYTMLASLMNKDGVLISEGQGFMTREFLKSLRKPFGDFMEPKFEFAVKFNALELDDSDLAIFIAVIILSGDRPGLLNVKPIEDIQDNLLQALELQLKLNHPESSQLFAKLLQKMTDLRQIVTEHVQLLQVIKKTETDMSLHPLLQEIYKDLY

In the case of `ClC(Cl)C(Cl)Cl`, the Potency entry in assay [1], in assay [2], in assay [3], in assay [4], in assay [5] and in assay [6] was “inactive” each time. Also, the Potency entry in [7], in assay [8], in assay [12], in assay [13] and in assay [14] was “inactive” throughout. Also, the activation in assay [9] is -2.53% (inactive). In [10], the max response was 4.18% (inactive). Also, the activity change % (negative = inhibition) in [11] was 0.5% (inactive).
On to `Nc1ccc([N+](=O)[O-])cc1N`, for which the Potency in assay [15] was > 92 µM (inactive); in assay [12] it was 3.76 µM (active) and 2.73 µM (active); in assay [19], 42.2 µM (active). The Potency entry in assay [1], in assay [5], in assay [6] and in assay [18] was “inactive” in each case. In [16], the max response stood at 3.68%. Further, the result in assay [17] was inactive.
On to `Nc1ccc(-c2ccccc2)cc1`, for which the Potency entry in [1], in assay [2], in assay [3], in assay [4], in assay [5] and in assay [6] was “inactive” in each case. The Potency result in assay [7], in assay [8] and in assay [19] was “inactive” each time. For the same compound, in assay [10], the max response is -7.2% (inactive). The activity change % (negative = inhibition) in assay [11] was -2.45% (inactive).
As for `C/C=C/CC#N`, the Potency in assay [15] was > 92 µM (inactive). Moreover, the Potency result in assay [1], in assay [2], in assay [4], in assay [5], in assay [6] and in assay [7] was “inactive” each time. For the same compound, the Potency result in assay [8], in assay [13] and in assay [19] was “inactive” throughout. The activation in assay [9] is -1.31% (inactive). The max response in [16] is -4.54%; in assay [10] it was 13.1% (inactive). Moreover, the compound was called inactive in assay [17]. Moreover, the activity change % (negative = inhibition) in [11] is 15.6% (inactive).
Consider `c1ccc(OCC2CO2)cc1` (stereo unspecified), for which the Potency in [15] was > 92 µM (inactive). The Potency result in assay [3], in [4], in assay [6], in assay [12], in assay [19] and in assay [14] was “inactive” in each case. In addition, in assay [10], the max response was -20.9% (inactive). For the same compound, in [11], the activity change % (negative = inhibition) is 6.77% (inactive).
With `Nc1ccccc1-c1ccccc1`, the Potency entry in assay [1], in [3], in assay [4], in [7], in assay [19] and in assay [14] was “inactive” in each case. Also, in [20], the outcome was inactive. Further, the Potency in [12] was 42.2 µM (active).
Take `O=C(Cc1ccccc1)OCc1ccccc1`: in assay [15], the Potency is > 92 µM (inactive). The Potency entry in assay [5], in [6], in [7], in [8], in [13] and in assay [19] was “inactive” each time. In addition, in assay [14], the Potency entry was “inactive”. In addition, in [9], the activation was -3.22% (inactive). In addition, the max response in assay [16] is 18.5%; in assay [10] it was -5.19% (inactive). Further, in assay [17], the result was inactive.
As to `COC(=O)Nc1nc2ccccc2[nH]1`, the Potency is 6.31 µM (active) in [2] and 61.1 µM (active) in [12]. In addition, the Potency result in assay [4], in assay [5], in [6], in assay [18] and in assay [13] was “inactive” each time. The result in [20] and in assay [17] was inactive. The max response was -45% in assay [16] and -21.4% (inactive) in [10]. Also, in [11], the activity change % (negative = inhibition) was -22.5% (inactive) and -22.8% (inactive).
Consider `C=CCO`, for which the Potency in assay [15] was > 92 µM (inactive). Further, the Potency entry in [1], in assay [2], in [3], in assay [6], in [12] and in assay [13] was “inactive” each time. The Potency entry in [14] was “inactive”. For the same compound, the figures for the max response in [16] and in assay [10] were 11.9% and 7.67% (inactive), respectively. In addition, the outcome in assay [17] was inactive.
